NPYLR7 agonist: mosquito NPYLR7 agonism; activation, % at 10 µM; AID 1259423; HEK293T NPYLR7/Galpha15, GCaMP6s calcium fluorescence; 270,000 compounds, 0.15% hits; in the data active = activation above about 40%;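 note: 0% = vehicle and 100% = reference agonist at the receptor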
mcGAS lum: blocks mouse cGAS activity | Q8C6L5 | inhibition, % at 12.5 µM | AID 1259399 | 160,000 compounds, 0.15% hits | recombinant cGAS, Kinase-Glo ATP depletion luminescence;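 note: 0% = negative control wells and 100% = reference inhibitor with no enzyme activity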
Target sequence (Q8C6L5 whole entry, looked up): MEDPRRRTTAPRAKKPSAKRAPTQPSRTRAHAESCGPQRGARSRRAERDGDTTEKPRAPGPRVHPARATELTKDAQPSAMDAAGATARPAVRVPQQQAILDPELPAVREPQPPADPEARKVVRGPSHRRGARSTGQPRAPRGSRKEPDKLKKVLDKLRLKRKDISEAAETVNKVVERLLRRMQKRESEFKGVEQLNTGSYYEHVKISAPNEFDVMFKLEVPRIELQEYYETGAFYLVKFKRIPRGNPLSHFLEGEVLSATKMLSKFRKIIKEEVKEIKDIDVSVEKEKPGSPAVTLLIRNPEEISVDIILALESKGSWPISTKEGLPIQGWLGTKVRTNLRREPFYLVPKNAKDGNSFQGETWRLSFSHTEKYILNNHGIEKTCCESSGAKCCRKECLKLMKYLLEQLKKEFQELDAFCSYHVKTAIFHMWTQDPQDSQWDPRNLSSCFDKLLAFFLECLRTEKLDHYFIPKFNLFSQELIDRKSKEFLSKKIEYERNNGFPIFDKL
hcGAS inh: blocks human cGAS activity. Q8N884. recombinant h-cGAS, ATP depletion, Kinase-Glo luminescence. inhibition, % at 12.5 µM. 290,000 compounds, 0.081% hits. AID 1259398;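 note: 0% = vehicle reaction and 100% = reaction without DNA for no activity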
Starred values were filed as active, the others as inactive; nt = not tested or not shown; ! = a repeat was not active. Compounds with a hit are over-represented: about 0.3% of the library has one in this group of screens. Cut-off read from the data, not from the text of the source, unless noted: active = inhibition above about 40%; inactive = the rest.

SMILES | NPYLR7 agonist | mcGAS lum | hcGAS inh
O=C(O)c1c[nH]c2c(ccc3ccccc32)c1=O | 5 | 42* | 15
N#Cc1c(N)nc(SCC(=O)c2ccccc2)c(C#N)c1-c1ccc(O)cc1 | -4 | -3 | -1
S=c1[nH]nc(-c2sc3ccccc3c2Cl)o1 | 0 | 47* | 50*!
NC(=O)C1CCN(C(=O)CCc2ccsc2)CC1 | -4 | nt | -3
FC(F)(F)c1nc2c(Cl)cc(Cl)cc2[nH]1 | 3 | nt | 56*
Cc1cc(-c2nn3c(C)nnc3s2)ccc1N | 22 | nt | -3
C=CCN1C(=O)C(Cc2ccc(OC)cc2)S/C1=N\N=C/c1ccco1 (stereo unspecified) | 2 | -6 | -5
CCc1ccc(/C=C2\Oc3c(ccc4c3CN(C3CCS(=O)(=O)C3)CO4)C2=O)cc1 (stereo unspecified) | 66* | -1 | 0
O=c1cc(-c2ccccc2)n2c(=S)[nH]nc2[nH]1 | -3 | nt | 64*
O=C1NC(=S)SC1=Cc1ccc(C(=O)O)cc1 | 13 | 65* | 33
CCCCN=C(N)N=C(N)N | -13 | nt | -7
CC(=O)c1oc2ccccc2c1NC(=O)CSc1nnc(-c2ccco2)n1C | 1 | nt | -6
COc1nc(-c2ccc(C(F)(F)F)cc2)n(-c2ccc(NC(=O)C(C)(C)CCl)cc2)n1 | -3 | -4 | -1
COc1ccc(NC[C@@H]2C=C(C)[C@H](Cc3nnc(C)o3)C[C@H]2C(C)C)cn1 | 55* | -6 | -5
CC1C(=O)N(c2ccc(F)cc2F)CCN1C(=O)c1cccc(Br)c1 (stereo unspecified) | -2 | -5 | -3
CC(C)c1cccc(C(C)C)c1-n1c(C2C3CCCCC32)n[nH]c1=S (stereo unspecified) | -5 | nt | -4
CCOc1ccc(NC(=O)N(Cc2cccc(OS(=O)(=O)c3cccc(C(F)(F)F)c3)c2)CC(C)C)cc1 | -3 | -3 | 0
Cc1occc1C(=O)Nc1ccc(C(=O)N(C)CCN2CCCCC2C)cc1 (stereo unspecified) | 5 | nt | 1
CC(C)NC(=O)N(C)CC1CC(c2cccc(F)c2)=NO1 (stereo unspecified) | nt | -9 | -1
Nc1c(S(=O)(=O)O)cc(Nc2cccc3ccccc23)c2c1C(=O)c1ccccc1C2=O | -15 | nt | -23
COc1cccc(CN(C(=O)c2cccc(F)c2)C2CC2)c1OCc1nc(CO)cs1 | -6 | -7 | -9
N#CC(=CC=Cc1ccco1)C(N)=S | 6 | 79* | 61*
O=C1c2ccc(-c3nc4ccccc4c(=O)o3)cc2C(=O)N1c1ccc(Br)cc1 | 4 | -2 | -3
O=C(CCC1CCCC1)Nc1nc(-c2ccccc2Cl)cs1 | -3 | nt | 3
OCC1CCN(Cc2ccc3n2CCN=C3CCc2ccncc2)CC1 | 11 | nt | 2
SMILES | NPYLR7 agonist | mcGAS lum | hcGAS inh
Clc1ccc2c(-n3ccnc3)ccnc2c1 | -11 | nt | 57*
Cc1ccc(-c2cc(C(=O)Nc3ccccc3)c3cccc(C)c3n2)cc1 | -5 | -1 | -1
COc1ccc(CNC(=O)c2sc3nc4c(c(C(F)(F)F)c3c2N)CN(C(C)=O)CC4)cc1 | -7 | nt | -5
Cc1cc(CO)c(OCCOCCOc2c(CO)cc(C)cc2CO)c(CO)c1 | -9 | nt | 62*
CCOC(=O)N1CCN(C(=O)CSc2ccc(-c3sc(-c4cccs4)nc3C)nn2)CC1 | 7 | -7 | -5
CCOC(=O)N1CCN(C(=O)c2cc(-c3ccc(OC)cc3OC)nn2-c2cccc(C)c2)CC1 | -7 | -6 | -6
Nc1cc(-c2cccc(C3CCCN3)c2)c2cc[nH]c2n1 (stereo unspecified) | 8 | nt | -6
O=c1oc2cc(O)ccc2cc1-c1nnc(-c2ccccc2)o1 | 35 | -6 | 9
CC(C)(C)c1ccc(/C=C2\SC(=S)NC2=O)cc1 | -11 | -1 | 7
Cc1cc(C)c(NC(=O)CNC(=O)c2c(C)nn(C)c2C)c(C)c1 | 9 | -9 | -12
CCOC(=O)/C(C#N)=C1/Sc2ccccc2N1C | -2 | nt | 2
CC(=O)Nc1ccc(-n2c(CCC(=O)NCc3ccncc3)ccc2-c2ccc(F)cc2)cc1 | 2 | -11 | -6
Cc1cc(=O)[nH]c(-n2nc(C)cc2NC(=O)c2ccc(C(F)(F)F)cc2)n1 | 3 | -6 | 0
CO[C@@]1(NC(=O)C2SC(=C(C(N)=O)C(=O)O)S2)C(=O)N2C(C(=O)O)=C(CSc3nnnn3C)CS[C@@H]21 (stereo partly specified) | -4 | nt | -1
COC(=O)n1c(=S)oc2cc(Cl)ccc21 | 10 | 40* | 6
O=C1C(Sc2ncn[nH]2)=CC(=NS(=O)(=O)c2ccccc2)c2ccccc21 | 9 | 51* | 38
CN(Cc1ccccn1)C(=O)c1ccc2oc(Cc3ccc(Cl)cc3)nc2c1 | 13 | -10 | -6
Cc1oc(-c2cccs2)nc1-c1nccn1Cc1noc(C(C)C)n1 | nt | -9 | -6
CCCCNc1ccc(NCCCC)c2c1C(=O)c1ccccc1C2=O | 0 | -7 | -12
O=c1oc2cc(O)ccc2cc1-c1nc2ccccc2o1 | 216* | nt | 5
O=c1[nH]c2n[nH]c(=S)n2c2c1CCCC2 | -2 | nt | 51*
CCOC(=O)c1c(N=Cc2nc(-c3ccccc3)oc2O)sc(C)c1C | -5 | -3 | -5
CN1C(=O)C(=C/C=C/c2ccc([N+](=O)[O-])o2)C(=O)N(C)C1=O | -16 | -5 | -3
CC(C)S(=O)(=O)Oc1ccc(CN(Cc2ccco2)C(=O)c2cccc(F)c2)cc1 | 10 | -4 | 45*
NC(=O)NC(=O)CCN(Cc1ccc(-c2ccccc2Cl)s1)C1CC1 | 9 | -6 | -4
SMILES | NPYLR7 agonist | mcGAS lum | hcGAS inh
O=C1N=c2ccc(F)cc2=C1c1sc(=S)[nH]c1O | -1 | 100* | 15
CC(C)=CCCC1(C)C=Cc2c(O)c3c(c(CC=C(C)C)c2O1)OC12C(=CCCC1C(C)(C)O[C@@]2(C/C=C(\C)C(=O)O)C(=O)O)C3=O (stereo partly specified) | nt | 58* | 68*
CCSc1nc(NC(C)C)c2cnn(CCNC(=O)c3cc4ccccc4o3)c2n1 | 2 | -1 | 14
CC(=O)Nc1ccc(SCC(=O)Nc2ccc3oc(C)nc3c2)cc1 | 12 | nt | -5
O=C(O)Cc1cc(I)c(Oc2ccc(O)c(I)c2)c(I)c1 | 0 | 36 | -2
COC(=O)C(C)Sc1nc2sc3c(c2c(=O)n1C)CCC3 (stereo unspecified) | 51* | nt | 0
O=S(=O)(NC1CCc2ccccc21)c1ccc(Cl)cc1F (stereo unspecified) | 8 | -6 | -3
Cc1[nH]n2c(=O)c(C#N)c(-c3ccccc3)nc2c1-c1ccccc1 | -5 | nt | 54*
Cc1sc2ncnc(N/N=C\c3ccccc3O)c2c1C | 6 | nt | -8
O=C(CC1C=CCC1)Nc1cccc(S(=O)(=O)N2CCOCC2)c1 (stereo unspecified) | -8 | nt | -7
O=C(O)c1cc(O)c2c(O)c3c(O[C@H]4O[C@H](CO)[C@@H](O)[C@H](O)[C@H]4O)cccc3c(-c3c4cc(C(=O)O)cc(O)c4c(O)c4c(O[C@H]5O[C@H](CO)[C@@H](O)[C@H](O)[C@H]5O)cccc34)c2c1 | -17 | nt | 42*!

High-throughput results from PubChem BioAssay.
